Sensor-assay potency score (higher = more potent) data for 40 sequences are collected here from the OligoGym collection.
Note: reference of the scale not given here.

One test addresses GALT. Briefly: pooled miR-30 sensor sort-seq; sequence = guide strand. The settings on record: shRNA.
With ATATCTGGCAGGAAACTGCTGG, the sensor-assay potency score (higher = more potent) is -0.342. In the case of ATACTTGGTCAAGAGCTTCTTC, the sensor-assay potency score (higher = more potent) was -0.165. Take TTCCTGAGTAGCTCCTGGCGGC: the sensor-assay potency score (higher = more potent) is -0.283.

The next test concerns the target GAPDH. The test is described as above. Particulars: shRNA.
The sequence TGAGCTTGACAAAGTGGTCGTT returned a sensor-assay potency score (higher = more potent) of 0.19. The same measure, in the same setting: the same measure for TTGGAACATGTAAACCATGTAG: -0.273; for ATTGATGACAAGCTTCCCGTTC: -0.354; for TTGGCAGGTTTTTCTAGACGGC: -0.926. ATTGATGGCAACAATATCCACT came in with a sensor-assay potency score (higher = more potent) of -0.562. The same measure, in the same setting: as for TCGCTGTTGAAGTCAGAGGAGA, the figure is -1.53; as for TTTTTCTAGACGGCAGGTCAGG, -1.01. ATTTCCATTGATGACAAGCTTC registered a sensor-assay potency score (higher = more potent) of -1.07.

In turn, ATGAGCTTGACAAAGTGGTCGT returned a sensor-assay potency score (higher = more potent) of 0.0447. Take TGGAACATGTAAACCATGTAGT: the sensor-assay potency score (higher = more potent) was -0.878.

In the case of TTGAGGTCAATGAAGGGGTCAT, the sensor-assay potency score (higher = more potent) was -0.473. Regarding TAGTTGAGGTCAATGAAGGGGT, the sensor-assay potency score (higher = more potent) was -0.233. TATTGGAACATGTAAACCATGT showed a sensor-assay potency score (higher = more potent) of -0.597.

AATTCGTTGTCATACCAGGAAA yielded a sensor-assay potency score (higher = more potent) of -1.59. In turn, AACATGTAAACCATGTAGTTGA had a sensor-assay potency score (higher = more potent) of -0.65.

TTGCTGTAGCCAAATTCGTTGT returned a sensor-assay potency score (higher = more potent) of -1.2. Sequence ATATTGGAACATGTAAACCATG came in with a sensor-assay potency score (higher = more potent) of -1.54. Regarding TAAACCATGTAGTTGAGGTCAA, the sensor-assay potency score (higher = more potent) is 0.434. On the same count and under the same terms, the same measure for TTGACAAAGTGGTCGTTGAGGG: -0.52.

The sequence TTCTCAGCCTTGACGGTGCCAT had a sensor-assay potency score (higher = more potent) of -0.93. Take TTGATGACAAGCTTCCCGTTCT: the sensor-assay potency score (higher = more potent) amounted to 0.0762.

As for TTGTCATGGATGACCTTGGCCA, the sensor-assay potency score (higher = more potent) was -0.37.

For TGTTGTCATACTTCTCATGGTT, the sensor-assay potency score (higher = more potent) came to 0.0358. The sequence TTGATGGCAACAATATCCACTT returned a sensor-assay potency score (higher = more potent) of -0.344.

A further test has as its target GATA4. The test is described as above. The settings on record: shRNA.
The sequence TTGGGCTTCCGTTTTCTGGTTT registered a sensor-assay potency score (higher = more potent) of -0.283. The same measure, in the same setting: as for TGGAGCTTCATGTAGAGGCCGC, the figure is -0.527; as for AACGTCTGGGACACGGAGCTGC, 0.00321. TTTGCTATCCTCCAAGTCCCAG had a sensor-assay potency score (higher = more potent) of -0.913. On the same count and under the same terms, as for TTCTGAGAAGTCGTCAAACATA, the figure is -1.72; as for TTGTTCTGGAGTCATTACCAGG, -1.25.

As to TTAGATTTATTCAGGTTCTTGG, the sensor-assay potency score (higher = more potent) was -0.334. TTGATGCCGTTCATCTTGTGGT showed a sensor-assay potency score (higher = more potent) of -0.805. Still for that read-out and setting: the same measure for TTCGTGTTGCAGAATCTCTGGC: 0.947; for TCGTCAAACATATCGAGATTGG: -0.878; for TGACACACTCTCTGCCTTCTGA: -0.406. Take TCGACTTCAAGTTTCTTCCCAG: the sensor-assay potency score (higher = more potent) is 0.0228.

Take TTTATTCAGGTTCTTGGGCTTC: the sensor-assay potency score (higher = more potent) was -0.422.
